Laboratory results reported in PubChem BioAssay (NCI).
The panel holds about 79,000 compounds, 15% with a hit somewhere; the sample as a whole holds those more often. Rule as the data show it: active = growth inhibition above about 70%; inactive = the rest.

Legend:
[1] = NCI Yeast Anticancer Drug Screen. Data for the rad50 strain (AID 155);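 also: 0% = growth of vehicle-only cultures of the same strain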; conditions: S. cerevisiae rad50 strain growth inhibition; at 50.0 µM; stronger effect = higher value
In short: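 Inhibition values express reduced yeast growth in compound-treated cultures relative to vehicle-treated controls.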

[2] = NCI Yeast Anticancer Drug Screen. Data for the mec2-1 strain (AID 157); conditions: S. cerevisiae mec2-1 strain, at 50.0 µM, stronger effect = higher value
In short: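 Strain: mec2-1 (DNA repair/cell cycle alteration). Compound exposure, then growth measured; inhibition expressed relative to vehicle.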

[3] = NCI Yeast Anticancer Drug Screen. Data for the sgs1 mgt1 strain (AID 161);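 also: 0% = growth of cultures given vehicle only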; conditions: S. cerevisiae sgs1 mgt1 strain, at 50.0 µM, stronger effect = higher value
In short: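 Read-out: growth inhibition vs vehicle controls. Cells: mutant yeast strain deficient in DNA damage repair.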

[4] = NCI Yeast Anticancer Drug Screen. Data for the cln2 rad14 strain (AID 165);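 also: 0% = growth equal to vehicle treated cultures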; conditions: S. cerevisiae cln2 rad14 strain, at 50.0 µM, stronger effect = higher value
In short: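 Compounds are applied to the cln2 rad14 yeast strain, and growth is then compared with that of vehicle-treated cultures to give inhibition.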

[5] = NCI Yeast Anticancer Drug Screen. Data for the bub3 strain (AID 167); conditions: S. cerevisiae bub3 mutant strain, at 50.0 µM, stronger effect = higher value
In short: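 Steps: expose the mutant yeast strain to compound; grow alongside vehicle-treated cultures; measure growth; express inhibition against the vehicle cultures.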

[6] = NCI Yeast Anticancer Drug Screen. Data for the mlh1 rad18 strain (AID 175); conditions: S. cerevisiae mlh1 rad18 strain growth inhibition; at 50.0 µM; stronger effect = higher value
In short: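 Read-out is yeast growth inhibition, calculated against vehicle-only controls. The compound was applied to a strain engineered with DNA damage repair alterations.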

Measured: growth inhibition

Oc1cccc2nc3cc(CN4CCOCC4)c(CN4CCOCC4)cc3nc12
inactive: [1] 8.35% | [2] -18.4% | [3] -1.05% | [4] 2.7% | [5] -26.1% | [6] -4%

O=C(Cc1n[nH]c(=S)nc1CC(=O)c1cccnc1)c1cccnc1
inactive: [1] 7.8% | [2] 12.2% | [3] 16.1% | [4] -1% | [5] 26.8% | [6] 2.7%

NC(=O)c1cc2ccccc2[n+](Cc2ccc(F)cc2)c1
inactive: [1] -0.2% | [2] 0.4% | [3] 6.45% | [4] -49.1% | [5] 4.9% | [6] -6.95%

COc1cccc(N2C(=O)C3c4[nH]c5ccc(C)cc5c4C4CCC(C(C)(C)C)CC4C3C2=O)c1 (stereo unspecified)
inactive: [1] 12.7% | [2] -20.1% | [3] 13% | [4] 2.55% | [5] 1.4% | [6] -5.55%

CCSc1cccc(C(=O)O)c1
inactive: [1] -23.1% | [2] -2.9% | [3] -3.4% | [4] -27.8% | [5] -22.9% | [6] -7.8%

N#Cc1ccc(CSC2=C(c3ccc(Cl)cc3)S/C(=C3\SC(SCc4ccc(C#N)cc4)=C(c4ccc(Cl)cc4)S3)S2)cc1
inactive: [1] -16.8% | [2] -15.3% | [3] -19.9% | [4] 7.7% | [5] -8.4% | [6] -25.9%
